From the supplement of paper PMC10849652
Targets with a hit are over-represented here; the source holds about 7,900 in all. About 0.6% of all pairs of compound and target were hits.

Columns and labels:
Test in all cases: log2 fold change, soluble protein after heating vs DMSO (PISA); higher = thermal stabilisation; K562 cells, 10 uM, 30 min; active = over 0.2 and 3.5 SD of the protein, either way, in both replicates (recomputed)
[1] = compound: CN1CCN(CCOc2cc(OC3CCOCC3)c3c(Nc4c(Cl)ccc5c4OCO5)ncnc3c2)CC1 [saracatinib]
How it was run: (§1)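 Values are thermal stability changes relative to control samples and are taken from duplicates. They are stated as log2 fold changes. Before quantification by TMTpro 16plex LC-MS/MS with equalised channel sums, K562 cells at 2×10^6 cells/mL were treated with 10 μM compound for 30 min, heated in aliquots for 3 min across 48°C-58°C, pooled, extracted in PBS with 0.5% NP-40 at 4°C, and centrifuged at 21,000xg for 90 min to give the soluble supernatant.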

[2] = compound: CN1CCN(c2nc(C3=C(c4c[nH]c5ccccc45)C(=O)NC3=O)c3ccccc3n2)CC1 [sotrastaurin]
How it was run: as §1

[3] = compound: CN1CC[C@H](c2c(O)cc(O)c3c(=O)cc(-c4ccccc4Cl)oc23)[C@H](O)C1 [alvocidib]
How it was run: as §1

[4] = compound: CN1CCc2c(c3ccccc3n2Cc2ccc(C(=O)NO)cc2)C1 [Tubastatin A]
How it was run: as §1

[5] = compound: CNC(=O)C1=CC=CC=C1NC2=NC(=NC=C2Cl)NC3=C(C=C(C=C3)N4CCOCC4)OC
How it was run: as §1

[6] = compound: CNC(=O)c1ccc(Nc2ncc(C(F)(F)F)c(NCc3nccnc3N(C)S(C)(=O)=O)n2)cc1 [defactinib]
How it was run: as §1

[7] = compound: CNCc1ccc(-c2[nH]c3cc(F)cc4c3c2CCNC4=O)cc1 [rucaparib]
How it was run: as §1

[8] = compound: CNc1nc(-c2ccc3c(N)n[nH]c3c2)cc(N2C[C@@H](C(=O)NC3CCCCC3)CC[C@H]2C)n1
How it was run: as §1

[9] = compound: COC(=O)N[C@@H](C)CNc1nccc(-c2cn(C(C)C)nc2-c2cc(Cl)cc(NS(C)(=O)=O)c2F)n1 [encorafenib]
How it was run: as §1

[10] = compound: COC(=O)[C@H](CCSC)NC(=O)C1=C(C=C(C=C1)NC[C@H](CS)N)C2=CC=CC=C2
How it was run: as §1

[11] = compound: COC1=CC=C(C=C1)CN2C=CC3=C2C=C(C=C3)C(=O)NO
How it was run: as §1

[12] = compound: CON(C)C(=O)N1N=C(c2cc(F)ccc2F)S[C@@]1(CCCN)c1ccccc1 [filanesib]
How it was run: as §1

[13] = compound: CO[C@H]1C[C@@H]2CC[C@@H](C)[C@@](O)(O2)C(=O)C(=O)N2CCCC[C@H]2C(=O)O[C@H]([C@H](C)C[C@@H]2CC[C@H](n3cnnn3)[C@H](OC)C2)CC(=O)[C@H](C)/C=C(\C)[C@@H](O)[C@@H](OC)C(=O)[C@H](C)C[C@H](C)/C=C/C=C/C=C/1C [zotarolimus]
How it was run: as §1

[14] = compound: COc1cc(C(=O)O)ccc1NC(=O)[C@@H]1N[C@@H](CC(C)(C)C)[C@](C#N)(c2ccc(Cl)cc2F)[C@H]1c1cccc(Cl)c1F [idasanutlin]
How it was run: as §1

[15] = compound: COc1cc(Nc2ncc3c(n2)-c2ccc(Cl)cc2C(c2c(F)cccc2OC)=NC3)ccc1C(=O)O [alisertib]
How it was run: as §1

[16] = compound: COc1cc2nc(-c3cc(F)ccc3O)nc(N[C@@H]3CNC[C@H]3C(C)(C)O)c2cc1OC
How it was run: as §1

[17] = compound: COc1cc2ncnc(Nc3ccc(F)c(Cl)c3)c2cc1OCCCN1CCOCC1 [gefitinib]
How it was run: as §1

[18] = compound: COc1cccc2cc(-c3nc([C@H]4CC[C@H](C(=O)O)CC4)n4ncnc(N)c34)[nH]c12
How it was run: as §1

[19] = compound: CS(=O)(=O)CCNCc1ccc(-c2ccc3ncnc(Nc4ccc(OCc5cccc(F)c5)c(Cl)c4)c3c2)o1 [lapatinib]
How it was run: as §1

[20] = compound: CS(=O)(=O)N1CCN(Cc2cc3nc(-c4cccc5[nH]ncc45)nc(N4CCOCC4)c3s2)CC1 [pictilisib]
How it was run: as §1

Measured: log2 fold change

DNAH11 (UniProt Q96DT5)
inactive: [1] 0.301 | [2] 0.317 | [3] 0.517 | [4] -0.083 | [5] -0.043 | [6] -0.11 | [7] 0.162 | [8] 0.061 | [9] 0.152 | [10] 0.049 | [11] 0 | [12] 0.047 | [13] 0.04 | [14] 0.03 | [15] -0.025 | [16] -0.137 | [17] -0.002 | [18] -0.203 | [19] 0.216 | [20] 0.552

FAM117A (UniProt Q9C073)
UniProt Q9C073, sequence (Q9C073 whole entry, looked up): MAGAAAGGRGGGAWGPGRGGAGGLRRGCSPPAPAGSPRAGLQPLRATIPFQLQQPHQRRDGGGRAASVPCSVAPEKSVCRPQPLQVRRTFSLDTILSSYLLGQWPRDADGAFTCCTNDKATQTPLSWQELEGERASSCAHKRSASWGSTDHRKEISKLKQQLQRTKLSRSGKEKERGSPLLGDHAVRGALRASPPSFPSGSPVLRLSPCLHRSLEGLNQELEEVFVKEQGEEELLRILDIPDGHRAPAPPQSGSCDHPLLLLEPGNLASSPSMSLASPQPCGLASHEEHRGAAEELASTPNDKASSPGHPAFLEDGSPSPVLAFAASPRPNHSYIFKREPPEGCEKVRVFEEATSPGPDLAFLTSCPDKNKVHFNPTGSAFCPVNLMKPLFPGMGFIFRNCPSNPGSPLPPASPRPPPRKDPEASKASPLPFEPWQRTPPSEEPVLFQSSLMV
active: [5] -0.268
inactive: [1] -0.019 | [2] 0.009 | [3] -0.077 | [4] 0.058 | [6] -0.141 | [7] -0.079 | [8] 0.083 | [9] -0.023 | [10] 0.009 | [11] 0.105 | [12] -0.025 | [13] 0.008 | [14] 0.076 | [15] 0 | [16] -0.059 | [17] -0.004 | [18] 0.024 | [19] -0.026 | [20] -0.019

EEF1G isoform 2 (UniProt P26641)
UniProt P26641, sequence (P26641 whole entry, looked up): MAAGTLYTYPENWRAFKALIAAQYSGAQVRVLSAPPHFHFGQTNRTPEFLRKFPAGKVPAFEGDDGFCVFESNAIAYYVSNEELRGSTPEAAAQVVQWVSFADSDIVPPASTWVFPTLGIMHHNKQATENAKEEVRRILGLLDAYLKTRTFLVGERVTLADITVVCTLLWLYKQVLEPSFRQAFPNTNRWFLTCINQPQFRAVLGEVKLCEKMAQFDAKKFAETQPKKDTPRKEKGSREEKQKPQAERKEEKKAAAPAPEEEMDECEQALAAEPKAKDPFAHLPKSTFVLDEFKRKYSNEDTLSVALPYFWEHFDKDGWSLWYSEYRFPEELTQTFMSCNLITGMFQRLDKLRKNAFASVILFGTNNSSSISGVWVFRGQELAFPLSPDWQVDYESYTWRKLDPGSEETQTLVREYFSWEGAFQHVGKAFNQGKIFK
inactive: [1] -0.012 | [2] -0.041 | [3] -0.044 | [4] -0.008 | [5] 0.075 | [6] -0.051 | [7] 0.045 | [8] 0.02 | [9] 0.076 | [10] -0.047 | [11] -0.017 | [12] 0.012 | [13] 0.027 | [14] -0.014 | [15] -0.046 | [16] -0.016 | [17] 0.018 | [18] -0.083 | [19] 0.041 | [20] -0.06

EIF4A1 (UniProt P60842)
UniProt P60842, sequence (P60842 whole entry, looked up): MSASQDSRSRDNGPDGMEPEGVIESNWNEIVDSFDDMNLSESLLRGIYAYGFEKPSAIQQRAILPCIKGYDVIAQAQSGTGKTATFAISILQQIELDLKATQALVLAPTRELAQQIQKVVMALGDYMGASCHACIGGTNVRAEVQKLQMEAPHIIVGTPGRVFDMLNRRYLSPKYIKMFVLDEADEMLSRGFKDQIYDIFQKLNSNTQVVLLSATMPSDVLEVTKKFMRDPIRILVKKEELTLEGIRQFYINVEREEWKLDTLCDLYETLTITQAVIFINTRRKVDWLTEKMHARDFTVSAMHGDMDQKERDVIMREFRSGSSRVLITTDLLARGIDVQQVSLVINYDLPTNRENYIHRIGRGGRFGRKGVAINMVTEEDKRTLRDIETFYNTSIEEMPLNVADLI
inactive: [1] -0.029 | [2] -0.138 | [3] -0.088 | [4] 0.049 | [5] -0.03 | [6] -0.116 | [7] 0 | [8] 0.012 | [9] 0.071 | [10] -0.05 | [11] 0.061 | [12] -0.11 | [13] -0.009 | [14] -0.075 | [15] -0.004 | [16] -0.01 | [17] 0.004 | [18] -0.027 | [19] 0.016 | [20] -0.088

CTU1 (UniProt Q7Z7A3)
UniProt Q7Z7A3, sequence (Q7Z7A3 whole entry, looked up): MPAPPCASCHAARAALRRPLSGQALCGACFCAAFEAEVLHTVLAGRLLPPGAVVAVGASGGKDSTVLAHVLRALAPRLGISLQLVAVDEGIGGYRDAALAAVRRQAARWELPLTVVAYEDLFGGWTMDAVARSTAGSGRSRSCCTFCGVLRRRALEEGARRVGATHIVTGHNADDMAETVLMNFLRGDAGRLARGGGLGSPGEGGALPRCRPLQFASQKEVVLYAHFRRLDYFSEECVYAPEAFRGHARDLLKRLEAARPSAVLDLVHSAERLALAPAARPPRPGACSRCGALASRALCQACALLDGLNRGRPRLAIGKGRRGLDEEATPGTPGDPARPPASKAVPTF
inactive: [1] 0.01 | [2] -0.038 | [3] -0.19 | [4] -0.029 | [5] -0.045 | [6] -0.036 | [7] -0.003 | [8] 0.09 | [9] 0.02 | [10] -0.031 | [11] 0.045 | [12] -0.193 | [13] 0.022 | [14] -0.037 | [15] -0.063 | [16] -0.061 | [17] -0.024 | [18] 0.025 | [19] -0.085 | [20] -0.005

DBN1 isoform 3 (UniProt Q16643)
UniProt Q16643, sequence (Q16643 whole entry, looked up): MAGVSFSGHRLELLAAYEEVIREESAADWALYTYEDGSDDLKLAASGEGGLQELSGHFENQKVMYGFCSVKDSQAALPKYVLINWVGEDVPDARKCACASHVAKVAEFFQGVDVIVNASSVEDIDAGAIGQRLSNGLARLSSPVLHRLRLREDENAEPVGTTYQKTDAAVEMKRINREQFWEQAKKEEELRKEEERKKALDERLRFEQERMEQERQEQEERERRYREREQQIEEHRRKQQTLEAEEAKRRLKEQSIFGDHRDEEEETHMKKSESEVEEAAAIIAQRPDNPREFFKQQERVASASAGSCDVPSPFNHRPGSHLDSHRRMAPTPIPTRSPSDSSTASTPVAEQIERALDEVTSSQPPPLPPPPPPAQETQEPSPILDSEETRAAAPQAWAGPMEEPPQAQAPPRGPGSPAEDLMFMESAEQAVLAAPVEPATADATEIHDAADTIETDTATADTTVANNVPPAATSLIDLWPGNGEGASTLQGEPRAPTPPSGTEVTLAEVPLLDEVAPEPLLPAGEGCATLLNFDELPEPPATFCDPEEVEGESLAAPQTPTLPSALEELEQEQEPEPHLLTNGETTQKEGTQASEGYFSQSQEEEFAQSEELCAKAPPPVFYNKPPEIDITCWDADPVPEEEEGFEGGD
inactive: [1] 0.121 | [2] 0.001 | [3] -0.044 | [4] -0.094 | [5] -0.042 | [6] -0.06 | [7] 0.041 | [8] -0.011 | [9] 0.097 | [10] -0.033 | [11] 0.012 | [12] 0.182 | [13] 0.074 | [14] 0.061 | [15] -0.023 | [16] -0.024 | [17] 0.05 | [18] 0.084 | [19] -0.041 | [20] -0.111

DCAF6 isoform 3 (UniProt Q58WW2)
UniProt Q58WW2, sequence (Q58WW2 whole entry, looked up): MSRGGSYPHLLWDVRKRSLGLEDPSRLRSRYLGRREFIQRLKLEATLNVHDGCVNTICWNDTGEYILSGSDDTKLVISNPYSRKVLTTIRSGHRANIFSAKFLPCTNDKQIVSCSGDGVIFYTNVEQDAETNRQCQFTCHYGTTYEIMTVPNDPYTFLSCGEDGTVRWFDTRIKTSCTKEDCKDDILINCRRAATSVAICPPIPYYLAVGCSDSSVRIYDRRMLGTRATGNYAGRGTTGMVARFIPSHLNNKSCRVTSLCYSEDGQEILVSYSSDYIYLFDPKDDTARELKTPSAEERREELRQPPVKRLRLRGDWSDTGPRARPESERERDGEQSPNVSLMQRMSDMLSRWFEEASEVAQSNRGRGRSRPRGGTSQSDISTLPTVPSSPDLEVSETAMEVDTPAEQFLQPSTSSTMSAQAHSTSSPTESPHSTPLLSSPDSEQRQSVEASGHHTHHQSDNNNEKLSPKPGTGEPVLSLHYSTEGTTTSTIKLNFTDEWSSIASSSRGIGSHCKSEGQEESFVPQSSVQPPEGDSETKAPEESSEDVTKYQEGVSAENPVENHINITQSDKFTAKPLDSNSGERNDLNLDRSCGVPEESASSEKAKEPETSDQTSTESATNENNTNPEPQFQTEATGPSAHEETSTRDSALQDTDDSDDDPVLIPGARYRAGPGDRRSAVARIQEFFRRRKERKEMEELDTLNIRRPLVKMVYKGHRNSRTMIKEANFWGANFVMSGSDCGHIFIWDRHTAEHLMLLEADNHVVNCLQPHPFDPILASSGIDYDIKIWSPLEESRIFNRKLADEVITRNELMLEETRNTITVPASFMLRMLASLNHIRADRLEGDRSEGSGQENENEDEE
inactive: [1] 0.093 | [2] 0.001 | [3] 0.001 | [4] -0.05 | [5] -0.027 | [6] -0.012 | [7] -0.028 | [8] -0.051 | [9] 0 | [10] 0.034 | [11] -0.007 | [12] -0.017 | [13] -0.045 | [14] -0.026 | [15] -0.081 | [16] -0.023 | [17] -0.01 | [18] 0.059 | [19] 0.016 | [20] 0.001

EEF1AKNMT (UniProt Q8N6R0)
UniProt Q8N6R0, sequence (Q8N6R0 whole entry, looked up): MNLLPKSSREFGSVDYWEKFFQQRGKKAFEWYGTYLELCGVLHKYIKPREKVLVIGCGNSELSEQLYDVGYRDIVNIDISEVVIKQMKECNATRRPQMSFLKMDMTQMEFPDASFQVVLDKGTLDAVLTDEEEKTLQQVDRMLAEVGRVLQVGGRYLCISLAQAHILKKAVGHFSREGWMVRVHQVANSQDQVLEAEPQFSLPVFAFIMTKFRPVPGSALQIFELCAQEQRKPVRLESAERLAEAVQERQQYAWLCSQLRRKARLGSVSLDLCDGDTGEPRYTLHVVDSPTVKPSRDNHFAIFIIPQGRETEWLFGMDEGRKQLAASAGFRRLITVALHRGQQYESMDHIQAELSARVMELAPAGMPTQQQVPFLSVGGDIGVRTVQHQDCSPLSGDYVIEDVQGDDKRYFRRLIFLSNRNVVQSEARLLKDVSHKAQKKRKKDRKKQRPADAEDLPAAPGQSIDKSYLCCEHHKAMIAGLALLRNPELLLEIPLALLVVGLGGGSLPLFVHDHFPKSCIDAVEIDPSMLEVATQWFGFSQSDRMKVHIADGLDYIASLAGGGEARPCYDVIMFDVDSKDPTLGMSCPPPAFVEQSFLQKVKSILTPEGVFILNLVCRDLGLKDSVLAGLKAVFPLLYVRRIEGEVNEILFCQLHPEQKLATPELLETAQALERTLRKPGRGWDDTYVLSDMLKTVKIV
inactive: [1] -0.063 | [2] -0.174 | [3] -0.039 | [4] -0.004 | [5] 0.063 | [6] -0.068 | [7] 0.115 | [8] 0.059 | [9] 0.095 | [10] -0.182 | [11] -0.256 | [12] -0.052 | [13] 0.096 | [14] 0.013 | [15] -0.035 | [16] 0.037 | [17] 0.065 | [18] -0.037 | [19] -0.014 | [20] 0
